The results in this text go back to PubChem BioAssay (NCATS).

Each structure is given as a SMILES string. Several values for one entry are separate records, joined by “and”; a condition that tells them apart may be missing. Identical values can stand only once. Inconclusive results are not listed. Where a structure was tested more than once in an assay, its records may differ in their call. Activity calls are given as the source filed them. Unless noted, calls come from the whole dose curve; as a rule, active = well fitted curve in the direction sought with a large enough effect; inconclusive = small, poorly fitted or top-dose-only effect, or another doubt; inactive = no such curve, though single readings can be large; an effect the other way counts as inactive or inconclusive.

Experiment [1] in a line: High-throughput drug toxicity screening in the BPDCN cell line Gen2.2 (AID 1224824; call rule not given here;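 note: cells exposed to compounds for 48 h before reading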). As to conditions: Gen2.2 BPDCN cells; at 45.8 µM (top of the series) unless noted. The essentials:
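CellTiter-Glo luminescence after 48 h compound exposure of Gen2.2 cells; percent activity set with DMSO as 100% and bortezomib (9.2 uM final) as 0%. Cells seeded at 500 per well, RPMI + 10% FBS, 37 °C.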

The nature of experiment [2]: qHTS assay for measurement of the activity of small molecule inhibitors on Zika virus induced Caspase-3 activity in human iPSC derived neural progenitor cells (hNPCs) (AID 1224857). Note: nearly all actives have a fitted effect of over 65% in size. Note: potency is the fitted concentration of half-maximal effect. The essentials:
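hNPCs seeded 350 cells/well, cultured 16–20 h; compounds added 1 h before ZIKV (2 FFU/cell), 37 C 6 h. Caspase-Glo 3/7 luminescence after 30 min RT; % inhibition from induction scaled to uninfected (0%) and infected (100%) wells.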
In general terms: In qHTS, concentration-response curves come from the screen itself.

Experiment [3] is described as follows: qHTS assay for measurement of the activity of small molecule inhibitors on Zika virus induced Caspase-3 activity in human astrocytoma cells (AID 1224859). Note: potency is the fitted concentration of half-maximal effect. The essentials:
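Luminescence read-out (Caspase-Glo 3/7, 30 min RT) of caspase activity in SNB-19 cells infected 6 h with ZIKV, 2 FFU/cell, after 1 h compound pretreatment; % inhibition from induction normalised to uninfected (0%) and infected (100%) wells.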

Experiment [4] in a line: qHTS Screen of the MIPE 4.0 Collection Against Ewings Sarcoma (RDES) (AID 1259252). Note: nearly all actives have a fitted effect of over 35% in size. Note: potency is the fitted concentration of half-maximal effect. The gist of the method: (§1)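 Here, cells in 5% FBS RPMI were exposed for two days (48 h) to compound dilutions added four hours after plating. ATP-based CellTiter-Glo luminescence measured viability, normalized to vehicle and no-cell blanks.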
Experiment [5] is described as follows: qHTS Screen of the MIPE 4.0 Collection Against Ewings Sarcoma (TC32) (AID 1259256). Note: nearly all actives have a fitted effect of over 45% in size. Note: potency is the fitted concentration of half-maximal effect. The essentials:
as §1

Experiment [6] can be described thus: qHTS assay to identify small molecule inhibitors of chordoma cells - UCH-1 (AID 1259355). Note: nearly all actives have a fitted effect of over 55% in size. Note: potency is the fitted concentration of half-maximal effect. The essentials:
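Luminescent ATP read-out (CellTiter-Glo, 30min at room temperature) measured viability of UCH-1 cells exposed for 48hr to test drugs at 15 concentrations, co-dosed with a five-agent combination of auranofin, camptothecin, doxorubicin, rubitecan and topotecan.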

Experiment [7] in a line: qHTS assay to identify small molecule inhibitors of chordoma cells - UCH-2 (AID 1259356). Note: % is set by controls: 0 for no effect and ±100 for the full control effect.
Experiment [8] is described as follows: P-glycoprotein substrates identified in KB-8-5-11 adenocarcinoma cell line, qHTS therapeutic library screen (AID 1346987). Note: nearly all actives have a fitted effect of over 65% in size. Note: potency is the fitted concentration of half-maximal effect. As to conditions: outcome: dose series up to 44.5 µM unless noted. The gist of the method:
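P-gp-mediated resistance screen: KB-8-5-11 cells treated 72 h with compounds in dose-response. CellTiter-Glo viability.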

The nature of experiment [9]: qHTS profiling of the MIPE4 collection as inhibitors of Plasmodium falciparum (HB3) proliferation (AID 743347; call rule not given here;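 note: plate controls were DMSO vehicle wells for no effect and artemisinin wells for full effect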). The conditions noted are these: P. falciparum HB3 in erythrocytes, SYBR Green DNA, 72 h; at 28.5 µM (top of the series) unless noted. The gist of the method: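 Erythrocytes infected with P. falciparum (0.3% parasitemia, 2.5% hematocrit) incubated with compounds 72 h at 37 C, 5% CO2. Lysis with saponin/Triton buffer containing SYBR Green I, overnight at room temperature in the dark; DNA fluorescence (485/535 nm) normalised to 0.29 uM artemisinin and DMSO.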

The nature of experiment [10]: qHTS Screen of the MIPE 4.0 Collection Against Ewings Sarcoma (TC71) (AID 1259253). Note: nearly all actives have a fitted effect of over 40% in size. Note: potency is the fitted concentration of half-maximal effect. The essentials: as §1
Experiment [11] can be described thus: qHTS Screen of the MIPE 4.0 Collection Against Ewings Sarcoma (EW8) (AID 1259255).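 For viability: 100% = DMSO-treated cells and 0% = medium-only wells without cells.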 Note: nearly all actives have a fitted effect of over 35% in size. Note: potency is the fitted concentration of half-maximal effect. The gist of the method: as §1
A short description of experiment [12]: Natriuretic polypeptide receptor (hNpr1) antagonism - Pilot counterscreen GloSensor control cell line (AID 1347045; calls by dose curve; note: potency is the fitted concentration of half-maximal effect). The gist of the method:
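This counterscreen uses HEK293 cells expressing the GIP/pGS-40F cGMP biosensor. Compound-treated cells are challenged with 50 uM sodium nitroprusside, and the luciferase signal is compared before and after stimulation.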
In general terms: A counterscreen serves to expose hits that act by an unwanted route or on another target.

Experiment [13] is described as follows: P-glycoprotein substrates identified in KB-3-1 adenocarcinoma cell line, qHTS therapeutic library screen (AID 1346986). Note: nearly all actives have a fitted effect of over 60% in size. The conditions noted are these: outcome: dose series up to 44.5 µM unless noted. The essentials: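 KB-3-1 parental cells and P-gp-overexpressing KB-8-5-11 (colchicine omitted during assay) plated at 500 cells/well, dosed in dose-response, incubated 72 h at 37 degree C. CellTiter-Glo luminescence read; KB-8-5-11 also tested with tariquidar.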

Regarding `CC(C(=O)O)c1cccc(C(=O)c2ccccc2)c1` (stereo not given), the cell viability, % of control (lower = more cytotoxic) in experiment [1] worked out at 152%. Besides, the Potency entry in experiment [2], in [3], in experiment [6] and in [8] was “inactive” in each case. In addition, the results for the Potency in experiment [4] and in experiment [5] were 7.43 µM (active) and 14.8 µM (active), respectively. The compound was classed as inactive in experiment [7].
In the case of `CC(C)NCC(O)c1ccc(O)c(O)c1` (stereo not given), the growth, % of control in experiment [9] worked out at 9.05%. The cell viability, % of control (lower = more cytotoxic) in experiment [1] worked out at 46.4%. Further, the Potency result in experiment [2], in experiment [6] and in experiment [8] was “inactive” each time. For the same compound, the Potency in [10] is 5.9 µM (active); in experiment [11] it was 20.9 µM (active).
Regarding `CN1CCN2c3ccccc3Cc3ccccc3C2C1` (stereo not given), the growth, % of control in [9] stood at 99.7%. Besides, in experiment [1], the cell viability, % of control (lower = more cytotoxic) was 83.4%. The Potency entry in experiment [2], in experiment [3], in experiment [6] and in experiment [12] was “inactive” each time. Besides, the Potency in experiment [4] is 20.9 µM (active); in experiment [10] it was 16.6 µM (active). For the same compound, the compound was called inactive in experiment [7].
Consider `Nc1ccn([C@H]2CC[C@@H](CO)O2)c(=O)n1`, for which the growth, % of control in experiment [9] was found to be 176%. For the same compound, the cell viability, % of control (lower = more cytotoxic) in experiment [1] turned out to be 251%. In addition, the Potency result in experiment [2], in experiment [4], in experiment [10], in experiment [11], in [5] and in experiment [8] was “inactive” each time. In addition, the Potency result in experiment [12] was “inactive”. Besides, in experiment [13], the compound was called inactive.
Turning to `O=C(Nc1ccc([N+](=O)[O-])cc1Cl)c1cc(Cl)ccc1O`, in experiment [9], the growth, % of control amounted to 3.45%. In experiment [1], the cell viability, % of control (lower = more cytotoxic) came out at 10.1%. Moreover, the Potency result in experiment [2] is “inactive and 1.05 µM (active)”; in experiment [3], 2.82 µM (active) and 1.18 µM (active) and 1 µM (active); in experiment [4], 16.6 µM (active); in experiment [10] it was 1.32 µM (active); in [5], 1.32 µM (active); in experiment [6], 3.98 µM (active). For the same compound, in [12], the Potency was 0.464 µM (active).
In the case of `CCOC(=O)c1ncn2c1CN(C)C(=O)c1cc(F)ccc1-2`, in experiment [1], the cell viability, % of control (lower = more cytotoxic) worked out at 100%. Also, the Potency entry in [2], in experiment [4], in experiment [10], in experiment [6], in [8] and in experiment [12] was “inactive” in each case. The Potency in experiment [5] was 13.2 µM (active). Further, the compound was called inactive in experiment [7].
Compound `CN(C)CCOC(c1ccccc1)c1ccccc1` came in with a growth, % of control in experiment [9] of 100%. In experiment [1], the cell viability, % of control (lower = more cytotoxic) is 136%. The Potency entry in experiment [2], in experiment [11], in experiment [8] and in experiment [12] was “inactive” in each case. Also, in [13], the outcome was inactive.
As to `CN(C)CCCN1c2ccccc2CCc2ccc(Cl)cc21`, the growth, % of control in [9] is 21.5%. Besides, the cell viability, % of control (lower = more cytotoxic) in [1] turned out to be 29.4%. The Potency result in experiment [2] and in [3] was “inactive” in each case. In addition, the Potency is 0.662 µM (active) in [4], 0.743 µM (active) in experiment [10], 2.96 µM (active) in experiment [5] and 20.9 µM (active) in [8]. In addition, the call in experiment [7] was inactive.
For the compound `NS(=O)(=O)c1cc2c(cc1Cl)NCNS2(=O)=O`, the growth, % of control in experiment [9] stood at 40.8%. Moreover, the cell viability, % of control (lower = more cytotoxic) in experiment [1] came out at 159%. Moreover, the Potency result in [2], in experiment [4], in experiment [10], in [5], in experiment [8] and in experiment [12] was “inactive” throughout.
As to `Cc1ccc(-c2cc(C(F)(F)F)nn2-c2ccc(S(N)(=O)=O)cc2)cc1`, in experiment [9], the growth, % of control was 7.95%. In experiment [1], the cell viability, % of control (lower = more cytotoxic) amounted to 250%. Moreover, the Potency entry in experiment [2], in [3] and in experiment [6] was “inactive” throughout. Also, the Potency in experiment [4] is 4.18 µM (active); in [10], 13.2 µM (active); in experiment [5] it was 11.8 µM (active). In addition, the compound was called inactive in experiment [7] and in experiment [13].
In turn, `Nc1nnc(-c2cccc(Cl)c2Cl)c(N)n1` gave a growth, % of control in experiment [9] of 98.1%. The cell viability, % of control (lower = more cytotoxic) in [1] is 86.5%. The Potency result in [2], in [6] and in [8] was “inactive” in each case.
Compound `CCN1CCCC1CNC(=O)c1cc(S(=O)(=O)CC)c(N)cc1OC` (stereo not given) gave a growth, % of control in [9] of 101%. In experiment [1], the cell viability, % of control (lower = more cytotoxic) was found to be 143%. Further, the Potency entry in [2], in [4], in [10], in experiment [8] and in experiment [12] was “inactive” throughout.
As to `Clc1ccc(C(c2ccccc2Cl)C(Cl)Cl)cc1` (stereo not given), in experiment [9], the growth, % of control was determined as 50.8%. Besides, the cell viability, % of control (lower = more cytotoxic) in experiment [1] was found to be 22.5%. The Potency entry in experiment [2] and in experiment [6] was “inactive” throughout. In addition, in [7], the compound was classed as inactive.
In [9], `CC(C)(Oc1ccc(C2CC2(Cl)Cl)cc1)C(=O)O` (stereo not given) registered a growth, % of control of 81.2% [at 57.5 µM]. In addition, the cell viability, % of control (lower = more cytotoxic) in experiment [1] was 77.7% [at 92.2 µM]. In addition, the Potency entry in experiment [2], in [6], in experiment [8] and in [12] was “inactive” throughout. Besides, the values for the Potency in [4] and in experiment [5] were 8.55 µM (active) and 42.9 µM (active), respectively. Also, the outcome in experiment [13] was “inactive [at 93.4 µM]”.
In [9], `Clc1ccccc1C(c1ccccc1)(c1ccccc1)n1ccnc1` came in with a growth, % of control of 5.57%. Further, the cell viability, % of control (lower = more cytotoxic) in experiment [1] was found to be 52.9%. In addition, the Potency entry in [2], in experiment [3] and in experiment [6] was “inactive” each time. For the same compound, the Potency in experiment [10] was 20.9 µM (active); in experiment [8], 9.88 µM (active). Further, the result in experiment [7] was inactive.
For the compound `C[C@](N)(Cc1ccc(O)c(O)c1)C(=O)O`, the growth, % of control in [9] worked out at 86%. Further, the cell viability, % of control (lower = more cytotoxic) in [1] stood at 46.6%. Besides, the Potency entry in experiment [2], in experiment [4], in [10], in experiment [11], in [5] and in experiment [6] was “inactive” throughout. Also, the Potency entry in experiment [8] and in experiment [12] was “inactive” each time. In experiment [7], the compound was classed as inactive.
In turn, `CC#C[C@]1(O)CC[C@H]2[C@@H]3CCC4=CC(=O)CCC4=C3[C@@H](c3ccc(N(C)C)cc3)C[C@@]21C` showed a growth, % of control in experiment [9] of 6.33%. For the same compound, the cell viability, % of control (lower = more cytotoxic) in experiment [1] is 6.18%. Further, the Potency entry in experiment [2] and in experiment [3] was “inactive” throughout. Besides, the Potency in experiment [4] is 0.187 µM (active); in experiment [10], 0.264 µM (active); in experiment [5], 0.264 µM (active); in experiment [8], 23.1 µM (active). The result in experiment [7] was inactive.
